High-throughput results deposited in PubChem by National Center for Advancing Translational Sciences (NCATS).
FMDV inh = blocks foot and mouth disease virus | FMDV antiviral cell-based qHTS | AID 1159524 | actives 1.2% (n = 410,000) | Potency, µM (top dose mostly 57.9 µM), for inactives: top-dose activity change, negative = inhibition, actives largely listed as inhibitors; calls by dose curve; tested in HEK293T cells; note: read-out not given here; nearly all actives have a fitted effect of over 45% in size
Marburg entry inh = inhibitors of Marburg virus binding or cell entry | Marburg virus pseudotyped entry inhibition, cell reporter | Potency, µM (top dose mostly 37.8 µM), for inactives: top-dose activity change, negative = inhibition, most hits filed as inhibitors | actives 1.8% (n = 300,000) | AID 540276; calls by dose curve; tested in HEK293 cells
VACV Venus inh = inhibitors of vaccinia virus (Venus reporter) | Vaccinia virus Venus reporter expression, fluorescence | Potency, µM (titrated, usually from 36.5 µM), inactives show at the top dose activity change, negative = inhibition, usual class: inhibitors | actives 0.46% (n = 330,000); calls by dose curve; tested in A549 cells; note: nearly all actives have a fitted effect of over 30% in size
Sm TGR block = blocks Schistosoma mansoni thioredoxin glutathione reductase. Potency, µM (series often up to 114 µM), inactives show at the top dose activity change, negative = inhibition, actives largely listed as inhibitors. actives 3% (n = 360,000). purified TGR, DTNB reduction, TNB absorbance 405 nm. Q962Y6; active = well fitted inhibition curve with a large enough effect; inconclusive = small, poorly fitted or top-dose-only effect; inactive = no such curve, though single readings can be large or run the other way; note: nearly all actives have a fitted effect of over 60% in size
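Kinetic colorimetric format: TGR-catalysed, NADPH-driven DTNB reduction monitored via TNB absorbance. Enzyme dispensed at 20 nM; compound exposure 15 min at room temperature before reaction start.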
Vaccinia mCherry = inhibitors of vaccinia virus infection (mCherry reporter signal); Vaccinia virus mCherry reporter infection, fluorescence; Potency, µM (doses to about 36.5 µM), inactives show at the top dose activity change, negative = inhibition, most hits filed as inhibitors; actives 0.63% (n = 310,000); AID 720579; calls by dose curve; tested in A549 cells; note: nearly all actives have a fitted effect of over 35% in size
LASV entry inh = inhibitors of Lassa virus binding or cell entry; actives 1.2% (n = 300,000); Lassa virus pseudotype entry inhibition, cell reporter; Potency, µM (doses to about 37.9 µM), inactives show top-dose activity change, negative = inhibition, hits mostly inhibitors; calls by dose curve; tested in HEK293 cells; note: nearly all actives have a fitted effect of over 50% in size
Numbers without * were called inactive; i = inactive; u = inconclusive; x = not tested or not shown; ! = a repeat was not active; [ ] = remark or other dose. A selection: hits, their analogues and other compounds. The true share with any hit is near 5.4%. % is set by controls: 0 for no effect and ±100 for the full control effect; potency is the fitted concentration of half-maximal effect.

SMILES	FMDV inh	Marburg entry inh	VACV Venus inh	Sm TGR block	Vaccinia mCherry	LASV entry inh
CCCCCCn1c(C(C)NC(=O)c2ccco2)nc2ccccc21 (centres undefined)	u	u	-26%	40µM*	x	-24%
Cc1cc(/C=C/c2ccccc2)nc2ccccc12	x	x	u	x	-9%	x
C[C@H]1CC[C@H]2C(=O)NC[C@H](O)CN2[C@H]1c1ccc(Br)cc1	x	-10%[14.2 µM]	x	x	x	x
CCOC(=O)c1cnc2cc(C(F)(F)F)ccc2c1Nc1cc(C)ccc1OC	u	-5%[46.1 µM]	3%	2%	0%	8%[46.1 µM]
O=C(NC(=S)Nc1ccccc1Br)c1cccnc1	0%	x	x	18µM*	x	x
COc1ccc(CCNC2CC(=O)N(N(C)C)C2=O)cc1OC (centres undefined)	-12%	6%	-15%	-5%[57.1 µM]	i	6%[46.1 µM]
COc1ccccc1N1CCN(c2nc(CNC(=O)c3ccc4c(c3)OCO4)nc3ccccc23)CC1	u	x	-14%	x	i	x
Cc1ccc(C(=O)N/N=C\c2ccc(Br)o2)o1	x	u	-1%	4%	-15%	16%
OC(CCN1CCCCC1)(c1ccccc1)C1CCCCC1 (centres undefined)	-16%	5µM*	-23%	0%	-14%	x
Cc1ccc(C(=O)N2CCN(c3ncnc4c(C)csc34)CC2)cc1	-22%	u	-1%	-6%	i	-1%
O=c1[nH]n(-c2ccc(Cl)cc2)c(=O)c(Cl)c1Cl	-18%	5%	x	7.1µM*	x	27%
COc1ccc(C2C(Oc3ccccc3)C(=O)N2c2cc(C)ccc2C)cc1OC (centres undefined)	14%	u	-11%	-17%	-9%	u
COC(=O)N1C(C)=Cc2ccccc2C1CC(C)=O (centres undefined)	x	-9%[14.2 µM]	x	x	x	x
Cc1ccc(S(=O)(=O)Cc2nc(-c3ccc(C(=O)NCc4ccccc4)cc3)oc2C)cc1	-9%	x	u	32µM*	u	-14%[46.1 µM]
O=C(O)c1ccc2nc(-c3ccco3)c(-c3ccco3)nc2c1	12%	u	-2%	0.5µM*	-6%	-1%
Cc1ccc(CNC(=O)c2cc(-c3ccc(C)cc3)nc3n[nH]c(-c4cccc([N+](=O)[O-])c4)c23)cc1	-17%	x	u	2%	u	2%[46.1 µM]
Cc1ccc(NC(=O)c2ccc(CNS(=O)(=O)c3ccc4c(c3)C(C)(C)C(=O)N4C)cc2)cc1C	35µM*	x	-24%	1%	-27%	u
CCOc1ccc(/C=C/c2nc(C#N)c(NCCc3ccccc3)o2)cc1	0%	u	u	4%	i	-6%[46.1 µM]
CCC1(C2CCN(C(=O)c3ccccc3C)CC2)NC(=O)N(CCc2scnc2C)C1=O (centres undefined)	13%	x	-5%	x	-10%	x
CCCn1nc([N+](=O)[O-])c(C(C#N)c2nc3ccccc3o2)c(Cl)c1=O (centres undefined)	0%	u	-20%	2.2µM*	i	u
CCCCOc1ccc(C(=O)Nc2ccc3c(c2)CCCN3C(=O)c2cccs2)cc1	25µM*	x	u	9%	u	u
Cc1ccc(CNC(=O)c2ccc(CNS(=O)(=O)c3ccc4c(c3)C(C)(C)C(=O)N4C)cc2)o1	-6%	x	3%	50µM*	15%	x
COC(=O)CCCC1=CC2=C(c3ccccc3)C(=O)C(C)(OC(=O)C3CCCC3)C(=O)C2=CN1CC(C)C (centres undefined)	-17%	x	-7%	-3%	i	x
CCc1nc(N2CCN(C(=O)c3ccco3)CC2)c2c3c(sc2n1)CCCC3	u	u	-25%	56µM*	-26%	u
CCc1cccc(NC(=O)c2c(N3CCCC3=O)c3cc(C)ccc3n2C)c1	u	x	-21%	-8%	-14%	17%[46.1 µM]
SMILES	FMDV inh	Marburg entry inh	VACV Venus inh	Sm TGR block	Vaccinia mCherry	LASV entry inh
N=c1n(CCN2CCCCC2)c2ccccc2n1CC(=O)c1ccc(Cl)c(Cl)c1	u	8.9µM*	-8%	-6%	-8%	-21%
COC(=O)[C@@H]1CCCN1C(=O)c1c(OC)cc(=O)n2c1CCN(Cc1ccc3c(c1)OCCO3)CC2	-6%	x	-9%	x	-7%	x
CCCCC(CC)CNC(=O)c1ccc(Cn2c(=O)[nH]c3cc(OC)c(OC)cc3c2=O)cc1 (centres undefined)	-4%	15%[46.1 µM]	u	8%	u	u
Cc1cccc(C)c1OCc1n[nH]c(=S)o1	7%	9%	0%	32µM*	-9%	3%
Cn1c(-c2ccc(S(=O)(=O)N3CCCC3)cc2)csc1=Nc1ccc(Cl)c(Cl)c1	0%	x	-26%[7.34 µM]	8.9µM*	-18%[7.34 µM]	u
Fc1ccc(COc2cccc(CNCc3ccncc3)c2)cc1	-22%	6.3µM*	-15%	x	-26%	-11%
COc1cccc(NC(=O)CSc2nc(=O)n(CCN(C)C)c3c2CCCC3)c1	-1%	-27%	-17%	-1%	-3%	-4%
Cc1cccc(NC(=O)Cn2c(=O)oc3cc(S(=O)(=O)N4CCCCCC4)ccc32)c1	-25%	u	-21%	-15%	-22%	1%[46.1 µM]
N=C1C=CC(=C(c2ccc(N)cc2)c2ccc(N)cc2)C=C1	-47%	4µM*	u	x	u	5µM*
CC(=C1C(=O)c2ccccc2C1=O)N1CCC(C(N)=O)(N2CCCCC2)CC1	-10%	16%	-5%	32µM*	-6%	u
Cc1ccc(NS(=O)(=O)c2ccc(Br)s2)nc1	36%	-1%[46.1 µM]	-6%	16µM*	-16%	-8%
CCN1C(=O)[C@@H]2[C@@H](c3ccc(-c4ccc(F)cc4)c(OC)c3)N3CCCC[C@@]3(C(=O)OC)[C@@H]2C1=O	-15%	x	u	28µM*	-9%	x
Cc1csc(NC(=O)C2COc3ccccc3O2)n1 (centres undefined)	13µM*	4.5µM*	1%	-2%	x	u
C[C@]12CC[C@@H]3c4ccc(O[C@@H]5O[C@H](C(=O)O)[C@@H](O)[C@H](O)[C@H]5O)cc4CC[C@H]3[C@@H]1C[C@@H](O)[C@@H]2O	-9%	7%	-12%	40µM*	-1%	x
O=C(Nc1cccc(C(F)(F)F)c1)c1ccc2snnc2c1	-9%	17%[46.1 µM]	-1%	u	-1%	0%[46.1 µM]
COc1ccc(CNCCC(c2ccc(F)cc2)c2ccc(OC(C)C)cc2)cc1OC (centres undefined)	-1%	u	u	18%	u	u
COc1cc2c(cc1NC(=O)/C=C/c1cc(OC)c(OC)c(OC)c1)oc1ccccc12	u	8.9µM*	-27%	0%	-24%	u
Cc1csc2c(N3CCN(C(=O)Nc4ccccc4)CC3)ncnc12	22µM*	u	u	9%	-24%	-7%
Nc1c(S(=O)(=O)c2ccccc2)c2nc3ccccc3nc2n1Cc1ccco1	36%	u	x	18µM*	x	u
COC(=O)c1ccccc1NC(=O)Cn1c(CCC(=O)O)ccc1-c1ccc(C)cc1	7%	-5%[46.1 µM]	-11%	-6%	-2%	6%[46.1 µM]
CCN(CC)c1ccc(NC2CC(=O)N(CCc3ccc(OC)cc3)C2=O)cc1 (centres undefined)	-18%	-19%[46.1 µM]	10%	10µM*	-8%	-11%
c1coc(CNc2ncnc3[nH]ncc23)c1	0%	u	u	-1%	6.3µM*!	-27%[46.1 µM]
